# A selection: hits, their analogues and other compounds. The true share with any hit is near 0.45%.
# FMDV antiviral: antivirals against foot and mouth disease virus; FMDV antiviral cell assay, firefly luciferase signal; Potency, µM (titrated, usually from 57.5 µM), most hits filed as inhibitors; actives 0.23% (n = 120,000); AID 1745856; note: nearly all actives have a fitted effect of over 60% in size
# FMDV RLuc: FMDV antiviral activity by Renilla signal | Potency, µM (highest dose often 57.5 µM), most hits filed as inhibitors | actives 0.32% (n = 120,000) | FMDV replicon cells, Renilla luciferase signal | AID 1745857; note: nearly all actives have a fitted effect of over 55% in size
# Numbers stand for hits; i = inactive; ? = inconclusive; ! = a repeat was not active; [ ] = remark or other dose. Calls come from the whole dose curve.
SMILES,FMDV antiviral,FMDV RLuc
CC(NC(=O)c1ccccc1NC(=O)c1nn(C)c(=O)c2ccccc12)c1ccccc1 (configuration not stated),3.55µM,4.47µM
CN1CCN(c2ccc(C#N)cn2)CC1,i,i
Cc1ccc(-n2nc(CO)c(C(=O)NCC(c3ccccc3)c3ccccc3)n2)cc1,i,i
COc1cccc(NC(=O)c2ncoc2-c2ccc(C)s2)c1,i,i
CC1=C(C#N)C(c2ccccc2C)C(C#N)=C(C)N1,i,i
COc1ccc(NC(=O)COc2c(C)cccc2C)c2cccnc12,i,i
O=C(O)c1ccc(/C=C/c2nc3cc(Cl)ccc3o2)cc1,i,i
Cc1ccc(CNc2c(C)c(C)nc3nncn23)cc1,2.2µM,2µM
N#Cc1nc(-c2ccco2)oc1N1CCN(C(=O)CNC(c2ccccc2)c2ccccc2)CC1,?,10µM
O=c1c2cnc(N3CCc4ccccc4C3)nc2ccn1-c1cc(Cl)cc(Cl)c1,i,i
O=C(CSc1nc(-c2ccco2)nc2ccccc12)N1CCCCCCC1,i,i
O=c1c2cnc(N3CCc4ccccc4C3)nc2ccn1-c1ccccc1,25µM,?
CC(=O)c1ccc(S(=O)(=O)N2CCn3cccc3C2c2ccc(F)c(F)c2)cc1 (configuration not stated),i,i
CCN(CC)CC(=O)Nc1c(-c2ccccc2)c2cc(Br)ccc2[nH]c1=O,i,i
NC(=O)c1[nH]ncc1NCc1cccnc1,i,i
O=C(Nc1nc(-c2ccc(Cl)cc2)cs1)c1ccc(CN2CCOCC2)cc1,14µM,?
NC(C(=O)O)c1cccnc1 (configuration not stated),i,i
Cc1cc(C(=O)N2CCC(NC(=O)c3ccncc3)CC2)c2ccccc2n1,i,i
CCCNc1ncnc2onc(C)c12,i,i
CC(c1ccccc1)N(C)C(=O)CSc1nc2ccccc2o1 (configuration not stated),i,i
CC(=O)c1ccc(S(=O)(=O)N2CCn3cccc3C2c2ccccc2F)cc1 (configuration not stated),i,32µM
Cc1cc(C(=O)NC(C)c2ccc(C(F)(F)F)cc2)c(C)o1 (configuration not stated),i,i
Cc1ccc(CN(C(=O)c2cc(=O)c3cc(Cl)ccc3o2)c2ccccn2)cc1,i,i
Cc1ccc2c(C=O)c(C)[nH]c2c1,i,i
Cc1cc2ccccc2n1-c1ccc(C(=O)N2CCC(C(=O)NCc3ccccc3Cl)CC2)s1,i,i
SMILES,FMDV antiviral,FMDV RLuc
CC(=O)N1C=Cc2ccccc2C1CC(=O)Nc1cccc(S(=O)(=O)N2CCCCCC2)c1 (configuration not stated),?,i
CCCn1c(SCC(=O)Nc2ccc(F)cc2)nc(O)cc1=O,i,i
Cc1ccc(-c2nnn(CCC(=O)Nc3sc4c(c3C#N)CCCC4)n2)cc1,i,i
O=C(Nc1nc(-c2ccc(Cl)cc2)cs1)C1CCN(C(=O)c2ccoc2)CC1,?,10µM
CCOc1ccc(NC(=O)CSC2=NC3(CCCCC3)Nc3ccccc32)cc1,i,i
CCCc1cc2c(CCC)cc(=O)oc2cc1O,i,i
COC(=O)Cc1c(C)c2ccc(OCc3ccccc3F)c(C)c2oc1=O,i,i
O=C(Nc1ncn(Cc2cccc(Cl)c2)n1)c1ccn(COc2ccc(Cl)cc2)n1,i,i
CC(Nc1ccc(-c2ccccc2)cc1)C(=O)Nc1ccc(Cl)cn1 (configuration not stated),i,i
COc1cc(OC)c(NC(=O)NCc2ccc3c(c2)CCN3C(=O)c2ccccc2)cc1Cl,i,22µM
Cc1ccc2cc(C(=O)NCc3ccc(N4CCC(C)CC4)nc3)c(C)nc2c1,?,1µM
Cc1nccc(CNC(=O)c2ccc3ncsc3c2)n1,i,i
COCCn1c(SCc2nc(-c3cccc(C(F)(F)F)c3)no2)nc2ccsc2c1=O,i,i
CCCn1nc(C(=O)Nc2ncc(Cc3cccc(Cl)c3)s2)ccc1=O,28µM,?
Cc1ccccc1CNC(=O)CN1C(=O)CCCc2ccccc21,i,32µM
CCOc1ccc(C=O)c2ccccc12,10µM,4.47µM
O=C(OC/C=C/c1ccccc1)c1c[nH]c2ccccc12,i,i
Cc1ccc2c(c1)c(/C=C/c1cc[n+](C)cc1)c(C)n2C,?,8.9µM
CCCCOc1ccc(/C=C/C(=O)c2ccc(OC)c(CSCC(=O)O)c2)cc1,i,i
CC12CC3CC(C)(C1)CC(NCc1ccccc1OCc1ccc(Cl)cc1Cl)(C3)C2,i,i
OCCCCCCCCCCCCCCCO,i,i
Cc1ccc(C)c(/C=C2\CCc3ccccc3C2=O)c1,i,i
Cc1cccc(-n2nnnc2Sc2nnnn2-c2ccccc2)c1C,i,?
COc1ccc(Nc2nc(-c3ccc(C)cc3)cs2)cc1,i,i
CC1=C(C#N)C(c2cc(Br)ccc2OC(F)F)C(C#N)=C(C)N1,?,28µM
SMILES,FMDV antiviral,FMDV RLuc
CC1C(c2ccc(F)cc2)=[N+]([O-])C(C)(c2cccc([N+](=O)[O-])c2)N1O (configuration not stated),i,i
O=C(Nc1nc(-c2cc3ccccc3oc2=O)cs1)c1ccc(Cl)cc1,i,i
CCn1c(C)c(C(=O)NCc2ccccc2)c2cc(OC)ccc21,i,i
COc1ccc2c(-c3cc4cc(Cl)ccc4o3)cc(=O)oc2c1,i,i
Cc1ccccc1-n1nc(CO)c(C(=O)NCC(c2ccccc2)c2ccccc2)n1,?,8.9µM
Cc1cccc(OCc2nc3c4c(ncn3n2)OC2=C(C(=O)CCC2)C4c2ccco2)c1C (configuration not stated),20µM,?
N#Cc1nc(-c2ccco2)oc1N1CCN(C(=O)c2ccccc2Cl)CC1,i,i
O=C(Nc1nc(-c2cccc3ccccc23)cs1)c1cccs1,13µM,?
CCOc1ccc(C(=O)Nc2ccc(-n3nncc3-c3ccc(OC)cc3)cc2)cc1,i,i
O=c1c2cnc3ncnn3c2ccn1-c1cc(Cl)ccc1Cl,i,i
Cc1ccc(-n2nnnc2Sc2nnnn2-c2ccccc2)c(C)c1,?,25µM
Cc1sc(NC(=O)/C=C/c2cccs2)c(C#N)c1C,i,i
COC(=O)c1ccc(NS(=O)(=O)c2ccc(-n3cccn3)cc2)cc1,i,i
Cc1ccc(OCC(O)Cn2c(NCC(=O)O)nc3c2c(=O)n(C)c(=O)n3C)cc1 (configuration not stated),i,i
Cc1nc2ccccc2nc1SCC(=O)N(C)C(C)c1ccc(F)cc1 (configuration not stated),28.2µM,35.5µM
CC(=O)c1cn(CCOc2cccc3ccccc23)c2ccccc12,?,12.6µM
CCN1CCc2nc3sc(C(=O)Nc4cccc(Cl)c4C)c(N)c3cc2C1,13µM,7.1µM
CN1CCN(c2ccc(C#N)cc2)CC1,2.8µM,i[1.06 µM]
O=[N+]([O-])c1ccccc1/C=N/Nc1ccc(S(=O)(=O)Nc2ccc(Cl)cc2)cc1[N+](=O)[O-],i,i
Cn1c(=O)c2c(nc(NCCO)n2Cc2cccc(Br)c2)n(C)c1=O,?,12.6µM
CCc1c(C)nc2nncn2c1NCc1ccc(Cl)cc1,i,?
O=C(NCc1cccs1)c1nn(-c2ccccc2Cl)nc1CO,?,i
COc1cccc(/C=C(\C#N)C(=O)Nc2ccccc2C(F)(F)F)c1OC,i,i
Cc1ccc(C)c(OCC(=O)Nc2ccc(-c3nc4ccccc4o3)cc2)c1,i,i
COC(=O)Cc1c(C)c2ccc(OCC(=O)C(C)(C)C)c(C)c2oc1=O,?,28µM
COc1cc(C2CC(=O)Nc3c2sc(C(=O)O)c3-c2ccc(F)cc2)cc(OC)c1OC (configuration not stated),i,i

# Screening results from PubChem BioAssay.
